The values that follow come from PubChem BioAssay.

Structures are written as SMILES. For part of these data: Results with a measured potency or affinity are listed apart. The list shows a part of the results. Active and inactive are the calls of the source.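 How the source made its calls, unless noted: active means fluorescence ratio normalized to control raised more than 50% in primary screen plus both repeat runs; inactive means the rest.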

Assay [1] concerns TRPC4 beta (transient receptor potential cation channel C4), mouse. The experiment in a line: TRPC4 cation channel opening, retest – cell-based, Fluo4 calcium, HEK293 TRPC4beta/mu-opioid, duplicates, 10 µM, confirmation (AID 2426).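 Further: percent rise of integrated ratio over buffer wells lacking compound which define 0%.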 Particulars: Fluo4 calcium fluorescence, at 10 µM; hits give high values.
Assay [2] concerns transient receptor potential cation channel C4 beta (TRPC4), mouse. The experiment in a line: TRPC4 cation channel opening, second retest – cell-based, second round, Fluo4, HEK293 TRPC4beta/mu-opioid, 1 µM, confirmation (AID 2461;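 active means primary screen active and over 50% activation in each of two duplicate runs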;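 on activation: 0% = wells without test compound as baseline of integrated fluorescence ratio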). Particulars: Fluo4 calcium fluorescence, at 1 µM; hits give high values.
Assay [3] has as its system TRPC4 (transient receptor potential cation channel C4 beta), mouse. The experiment in a line: potentiation of DAMGO EC20 TRPC4 response – cell-based, second round, Fluo-4, HEK293 TRPC4beta/mu-opioid, 1 µM, confirmation (AID 2554;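 active means primary screen hit whose fluorescence ratio, in both repeats, exceeds the weak agonist control mean by 3 SD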). To be noted: DAMGO EC20, Fluo-4 calcium flux, at 1 µM; hits give high values.
Assay [4] relates to TRPC4 beta (transient receptor potential cation channel C4), mouse. Nature of the assay: potentiation of DAMGO EC20 TRPC4 response – cell-based, Fluo-4, HEK293 TRPC4beta/mu-opioid, confirmation (AID 2555;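 active means primary screen hit whose calcium fluorescence ratio, in both repeats, exceeds the weak agonist control mean by 3 SD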). Particulars: DAMGO EC20, Fluo-4 calcium flux, at 10 µM; hits give high values.
Assay [5] concerns the target Short transient receptor potential channel 4 (Mus musculus) (UniProt Q9QUQ5). Nature of the assay: blockers of DAMGO-evoked TRPC4 calcium flux – cell-based, Fluo4, HEK293 TRPC4beta/mu-opioid, confirmation (AID 2636;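 active means calcium signal cut by more than 3 SD below the full-agonist control yet still positive, in both repeats and the earlier primary screen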). Particulars: at 10 µM; hits give high values. On the technique in general: Calcium assays in cells follow changes in intracellular calcium, usually with a dye or a luminescent sensor.

Assay [6] shares this target. The experiment in a line: blockers of DAMGO-evoked TRPC4 calcium flux – cell-based, second round, Fluo4, HEK293 TRPC4beta/mu-opioid, 1 µM, confirmation (AID 2637;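 active means calcium signal ratio cut to more than 3 SD under the fully stimulated control mean yet still positive, in both repeats and the primary screen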). Particulars: at 1 µM; hits give high values.
Assay [7] shares this target. The experiment in a line: potentiation of DAMGO-evoked TRPC4 calcium signal – cell-based, HEK293 TRPC4/mu-opioid, Fluo-4 calcium, EC20 DAMGO, dose response (AID 434941;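 active means earlier screen potentiator hit that boosts the TRPC4 ion channel at some dose, with a dose response; inactive means no potentiation, no dose response, or not a prior hit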;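 further: calcium entry triggered by an EC20 dose of DAMGO at the co-expressed mu-opioid receptor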).
The target is the same in assay [8]. The experiment in a line: block of DAMGO-driven TRPC4 calcium entry – cell-based, HEK293 TRPC4/mu-opioid, Fluo-4 calcium, dose response (AID 434942;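 active means primary screen inhibitor hit that blocks the TRPC4 channel at some tested dose, yielding a dose curve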).
Assay [9] concerns the target Short transient receptor potential channel 6 (Mus musculus) (UniProt Q61143). The experiment in a line: TRPC6 blockade by TRPC4 inhibitor hits – cell-based, HEK293, membrane potential dye, duplicate, selectivity assay for TRPC4 inhibitor project, confirmation (AID 434948;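 active means active in primary screen and both duplicates, each dropping signal beyond three positive-control SD with fluorescence still positive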). Particulars: HEK293 TRPC6, membrane potential dye fluorescence, at 10 µM; inhibition: hits give high values, stimulated with maximal-effect acetylcholine unless noted; outcome: stimulated with maximal-effect acetylcholine unless noted.

Assay [10] shares this target. Nature of the assay: TRPC6 opening by TRPC4 activator hits – cell-based, HEK293, membrane potential dye, duplicate, selectivity assay for TRPC4 activator project, confirmation (AID 434950;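 active means membrane potential signal rise above negative control mean plus 3 SD in both duplicates, also active in the earlier TRPC4 screen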;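 on activation: 0% = buffer only wells and 100% = acetylcholine maximal-effect wells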). Particulars: HEK293 TRPC6, membrane potential fluorescence, at 10 µM; activation: hits give high values; outcome: activation.
Assay [11] shares this target. The experiment in a line: positive modulators of mouse TRPC6 channel – HEK293 cells, membrane potential dye, duplicate, selectivity assay for TRPC4 potentiator project, confirmation (AID 434952;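 active means compound raising the membrane signal above positive-control mean plus 3 SD in both repeats, and a primary screen hit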). To be noted: HEK293 TRPC6, membrane potential dye fluorescence, at 10 µM; maximal acetylcholine added after compound unless noted.
The target in assay [12] is Short transient receptor potential channel 4 (Mus musculus) (UniProt Q9QUQ5). The experiment in a line: calcium flux activators in TRPC4/5HT1a cells, counter-screen for TRPC4 activator project, cell-based, second counter screen, HEK293 TRPC4/5HT1a, Fluo-4 (AID 434977;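 active means calcium signal rise above buffer-control mean plus 5 SD in both duplicates, and also a hit in the primary screen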;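 on activation: plate controls were assay buffer for no effect and maximal serotonin response for full effect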). To be noted: Fluo-4 calcium flux, at 10 µM; hits give high values.
Chain of Short transient receptor potential channel 4 (Mus musculus) (Q9QUQ5 whole entry, looked up): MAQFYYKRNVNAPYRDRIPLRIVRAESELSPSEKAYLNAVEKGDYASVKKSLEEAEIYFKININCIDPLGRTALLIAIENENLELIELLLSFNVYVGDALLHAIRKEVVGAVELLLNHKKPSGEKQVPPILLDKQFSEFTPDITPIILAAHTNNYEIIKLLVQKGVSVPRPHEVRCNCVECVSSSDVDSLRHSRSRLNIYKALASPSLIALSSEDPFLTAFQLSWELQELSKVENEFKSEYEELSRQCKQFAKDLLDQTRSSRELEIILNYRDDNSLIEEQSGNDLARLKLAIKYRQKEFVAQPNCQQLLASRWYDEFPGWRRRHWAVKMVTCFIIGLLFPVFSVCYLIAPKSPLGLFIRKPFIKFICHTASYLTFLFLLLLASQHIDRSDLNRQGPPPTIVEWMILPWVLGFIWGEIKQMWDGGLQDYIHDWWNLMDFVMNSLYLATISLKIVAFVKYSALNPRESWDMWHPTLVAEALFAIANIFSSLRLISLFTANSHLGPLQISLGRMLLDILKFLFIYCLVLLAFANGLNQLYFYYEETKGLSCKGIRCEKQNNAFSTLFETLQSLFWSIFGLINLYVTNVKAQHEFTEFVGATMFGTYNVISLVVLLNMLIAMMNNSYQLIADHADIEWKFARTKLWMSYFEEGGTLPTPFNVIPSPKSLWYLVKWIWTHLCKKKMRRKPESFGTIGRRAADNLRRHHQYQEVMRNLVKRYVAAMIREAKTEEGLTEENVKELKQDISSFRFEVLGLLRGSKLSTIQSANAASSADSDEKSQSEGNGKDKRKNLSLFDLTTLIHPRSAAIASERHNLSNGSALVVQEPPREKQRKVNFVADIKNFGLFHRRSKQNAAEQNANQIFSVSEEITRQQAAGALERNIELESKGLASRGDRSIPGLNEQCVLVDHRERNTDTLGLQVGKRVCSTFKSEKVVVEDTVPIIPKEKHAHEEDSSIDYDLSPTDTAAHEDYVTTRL
The nature of assay [13]: serotonin-gated TRPC4 signal block – cell-based, second counter screen, HEK293 TRPC4/5HT1a, Fluo-4, counter-screen for TRPC4 inhibitor project, confirmation (AID 434978;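 active means primary screen active whose calcium signal fell more than 3 SD beyond the full-serotonin control mean in both duplicate plates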;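 further: serotonin given first at submaximal then at maximal dose after compound preincubation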). Particulars: Fluo-4 calcium flux, at 10 µM; inhibition: hits give high values, serotonin added to trigger calcium flux unless noted; outcome: serotonin added to trigger calcium flux unless noted. A general note: The purpose of a counterscreen is to sort out artefacts and off-target activity.

In assay [14] the test system is TRPC4 (mouse), co-expressed with 5HT1a in HEK293. The experiment in a line: enhancement of serotonin-evoked TRPC4 response – cell-based, second counter screen, HEK293 TRPC4/5HT1a, Fluo-4, counter-screen for TRPC4 potentiator project, confirmation (AID 434979;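 active means signal rise over 3 SD above mean of control wells given weak agonist, in both repeats and first screen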). Particulars: Fluo-4 calcium flux, at 10 µM; outcome: serotonin added at its EC20 dose unless noted; potentiation: hits give high values, serotonin added at its EC20 dose unless noted.

Assay [15] can be described thus: nonspecific calcium rise without TRPC4 – cell-based, HEK293 mu-opioid receptor line, counter-screen for TRPC4 activator project, confirmation (AID 449723;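 active means hit in primary screen, with calcium signal over 5 SD above buffer well mean in both duplicates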;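 further: counter screen cells carry the mu-opioid receptor alone and lack TRPC4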). To be noted: HEK293 mu-opioid cells, Fluo-4 calcium fluorescence, at 10 µM; hits give high values.
Assay [16] in a line: nonspecific potentiation of DAMGO calcium response – cell-based, HEK293 mu-opioid receptor line, counter-screen for TRPC4 allosteric potentiator project, confirmation (AID 449724;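 active means calcium signal rise more than 3 SD above the low-dose agonist control mean, in both duplicate plates and the primary screen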;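 further: HEK293 cells carrying mu-opioid receptor only with no TRPC4 channel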). Particulars: HEK293 mu-opioid receptor cells, Fluo-4 calcium flux, at 10 µM; compound added before EC20 DAMGO stimulus unless noted.
The target in assay [17] is Short transient receptor potential channel 6 (Mus musculus) (UniProt Q61143). Nature of the assay: blockers of TRPC6 cation channel activity – HEK293 cells, membrane potential dye, duplicate, confirmation (AID 488960;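 active means fluorescence ratio falls more than 5 SD below the full-stimulation control mean, in both duplicate runs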;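 further: integrated fluorescence ratio of peak minus minimum over baseline after agonist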). To be noted: ACh-evoked depolarization, at 10 µM; hits give high values.
Chain of Short transient receptor potential channel 6 (Mus musculus) (Q61143 whole entry, looked up): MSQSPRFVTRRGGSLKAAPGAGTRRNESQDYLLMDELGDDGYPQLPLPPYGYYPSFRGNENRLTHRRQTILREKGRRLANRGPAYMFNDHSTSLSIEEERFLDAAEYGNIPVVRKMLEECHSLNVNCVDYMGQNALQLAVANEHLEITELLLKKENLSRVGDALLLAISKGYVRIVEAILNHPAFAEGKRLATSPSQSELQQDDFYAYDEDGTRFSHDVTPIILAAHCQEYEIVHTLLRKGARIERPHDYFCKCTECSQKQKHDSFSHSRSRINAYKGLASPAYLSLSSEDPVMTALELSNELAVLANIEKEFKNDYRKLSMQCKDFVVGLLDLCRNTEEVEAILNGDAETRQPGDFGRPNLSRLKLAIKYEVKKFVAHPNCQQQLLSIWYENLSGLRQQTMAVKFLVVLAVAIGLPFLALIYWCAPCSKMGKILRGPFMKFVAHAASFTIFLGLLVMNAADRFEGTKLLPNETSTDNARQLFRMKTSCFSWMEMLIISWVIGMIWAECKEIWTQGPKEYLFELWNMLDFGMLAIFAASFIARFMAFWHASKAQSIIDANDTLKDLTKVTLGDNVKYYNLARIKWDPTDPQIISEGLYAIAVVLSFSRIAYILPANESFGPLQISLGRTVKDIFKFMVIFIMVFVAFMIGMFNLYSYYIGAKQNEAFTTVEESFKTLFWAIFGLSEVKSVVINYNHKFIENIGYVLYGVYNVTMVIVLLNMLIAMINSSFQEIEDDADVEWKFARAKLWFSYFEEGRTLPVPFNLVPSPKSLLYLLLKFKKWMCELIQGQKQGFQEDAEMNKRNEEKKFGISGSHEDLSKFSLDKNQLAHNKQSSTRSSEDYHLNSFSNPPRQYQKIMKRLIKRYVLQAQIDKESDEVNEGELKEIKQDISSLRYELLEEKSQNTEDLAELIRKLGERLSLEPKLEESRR

Regarding `NC(N)=N/N=C/c1ccc(N(c2ccccc2)c2ccccc2)cc1`, the activation in [1] was 60% (active); in [12], 48.2% (active); in [15], 20.3% (active). Further, the result in assay [2], in assay [3], in assay [4], in assay [5], in assay [6] and in assay [7] was inactive. Also, the result in [8], in assay [9], in [10], in [11], in [13] and in assay [14] was inactive. Moreover, the result in assay [16] was inactive.

In the case of `CCOC(=O)C1(CCc2ccccc2)CCN(Cc2ccc(NC(C)=O)cc2)CC1`, the activation in assay [1] was 83% (active); in assay [2] it was 90% (active); in assay [10], 41.5% (active). Further, the result in assay [3], in [4], in assay [5], in assay [6], in [7] and in assay [8] was inactive. Also, the result in assay [9], in assay [11], in assay [12], in assay [13], in [14] and in [15] was inactive. In addition, the outcome in assay [16] was inactive.

`Clc1ccc2sc(C3CCNCC3)nc2c1`: the activation in assay [1] was 210% (active); in assay [2], 166% (active); in assay [12], 82.6% (active). Also, the result in [3], in [4], in assay [5], in assay [6], in [7] and in assay [8] was inactive. Moreover, the compound was called inactive in assay [9], in assay [10], in [11], in [13], in assay [14] and in assay [15]. Besides, the outcome in assay [16] was inactive.

Turning to `CNCCc1nc(N)n[nH]1`, the activation was 160% (active) in assay [1], 172% (active) in assay [2] and 146% (active) in [12]. Besides, the outcome in assay [3], in [4], in assay [5], in assay [6], in assay [7] and in assay [8] was inactive. In addition, the compound was classed as inactive in [9], in [10], in assay [11], in assay [13], in assay [14] and in [15]. Further, the outcome in [16] was inactive.

By inhibition is commonly meant the percentage by which the read-out fell short of the control. Regarding `CC1(C)Cc2c(C#N)c(N3CCNCC3)nc(-c3ccco3)c2CS1`, the inhibition in assay [17] is 62.5% (active).

On to `CN(C)C(CNC(=O)Cc1c(Cl)cccc1Cl)c1ccccc1` (centres undefined), for which the activation is 148% (active) in [1], 86% (active) in assay [2] and 57.5% (active) in assay [10]. Besides, the result in assay [3], in [4], in assay [5], in assay [6], in assay [7] and in [8] was inactive. In addition, the outcome in assay [9], in assay [11], in [12], in [13], in assay [14] and in [15] was inactive. For the same compound, the outcome in assay [16] was inactive.

Regarding `COc1ccc(C(CNC(=O)c2ccc3c(c2)CCC3)N(C)C)cc1` (centres undefined), the activation in assay [1] was 237% (active); in assay [2], 142% (active); in assay [10], 76.5% (active); in assay [15], 12.1% (active). Further, the result in assay [3], in [4], in assay [5], in [6], in assay [7] and in assay [8] was inactive. Moreover, the result in [9], in assay [11], in [12], in assay [13], in assay [14] and in assay [16] was inactive.

As to `CCC(=O)C(CCN1CCOCC1)(c1ccccc1)c1ccccc1`, the activation in assay [1] is 289% (active); in assay [2] it was 164% (active); in assay [10] it was 69% (active); in assay [12], 5.98% (active). Further, the result in assay [3], in assay [4], in [5], in assay [6], in [7] and in assay [8] was inactive. In assay [15], the outcome was inactive. In addition, the outcome in assay [9], in [11], in assay [13], in assay [14] and in assay [16] was “inactive [setting not given]” each time.

For `Cc1ccc(C[n+]2c(-c3ccc(C)cc3)cc(-c3ccc(C)cc3)cc2-c2ccc(C)cc2)cc1`, the activation is 152% (active) in assay [1], 48.5% (active) in [12] and 19.8% (active) in [15]. The outcome in [2], in [3], in assay [4], in [5], in assay [6] and in [7] was inactive. Also, the outcome in assay [8], in assay [9], in assay [10], in assay [11], in [13] and in assay [14] was inactive. Also, the outcome in [16] was inactive.

As to `Nc1cc(N2CCNCC2)ccc1[N+](=O)[O-]`, the activation was 199% (active) in [1], 84% (active) in assay [2] and 10.7% (active) in [12]. Moreover, the outcome in assay [3], in assay [4], in assay [5], in [6], in assay [8] and in assay [9] was inactive. Further, the compound was called inactive in assay [10], in [11], in [13], in [15] and in assay [16]. Also, the potentiation in [14] is 38.4% (active).
